D3 antag = blocks the human D3 dopamine receptor. P35462. D3R cells, DiscoveRx beta-arrestin luminescence, antagonist mode; active compounds read low. max response, negative = inhibition, %. 360,000 tested, 2.5% active. AID 652054; in the data active = max response below about -50%; inconclusive = no clear call, values can overlap the other calls; also: % is scaled to controls: 0 for no effect and ±100 for the full control effect
Target sequence (P35462 whole entry, looked up): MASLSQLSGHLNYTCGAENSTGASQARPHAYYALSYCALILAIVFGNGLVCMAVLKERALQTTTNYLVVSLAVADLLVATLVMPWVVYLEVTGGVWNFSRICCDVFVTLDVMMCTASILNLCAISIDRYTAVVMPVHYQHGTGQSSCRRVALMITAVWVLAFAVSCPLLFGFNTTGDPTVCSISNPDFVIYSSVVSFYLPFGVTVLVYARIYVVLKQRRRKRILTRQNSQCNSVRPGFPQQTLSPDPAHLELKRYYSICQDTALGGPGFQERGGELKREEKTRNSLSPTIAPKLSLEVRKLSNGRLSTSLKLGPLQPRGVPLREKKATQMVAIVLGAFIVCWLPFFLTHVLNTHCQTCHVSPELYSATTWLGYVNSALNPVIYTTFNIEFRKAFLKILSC
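Cells expressing the human receptor were seeded at 1500 cells/well, incubated overnight at 37 degrees C in 5% CO2, then exposed to library compounds with dopamine controls for 90 minutes at 37 degrees C before luminescent detection.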
ClpP mod = qHTS Assay for Activators of ClpP. purified B. subtilis ClpP, FRET peptide cleavage, 20 min. Potency, µM (series often up to 57.5 µM), for inactives: at the top dose activity change, negative = active. 340,000 tested, 1.9% active. AID 651965, 2013; active = well fitted falling curve with a large enough effect; inconclusive = small, poorly fitted or top-dose-only effect; inactive = no such curve, though single readings can be large or run the other way; also: potency is read from the fitted curve at half-maximal effect; the source files actives as falling curves though it sought activators and does not explain the sign; nearly all actives have a fitted effect of over 65% in size
Target sequence (P80244 whole entry, looked up): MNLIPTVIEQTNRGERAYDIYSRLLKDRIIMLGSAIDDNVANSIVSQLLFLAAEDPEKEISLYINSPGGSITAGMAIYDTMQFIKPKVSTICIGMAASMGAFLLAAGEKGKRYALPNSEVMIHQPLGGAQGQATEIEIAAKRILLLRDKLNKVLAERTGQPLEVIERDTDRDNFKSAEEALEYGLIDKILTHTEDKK
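FRET quenching reversal measured ClpP activation: 10 microg/mL B. subtilis ClpP at pH 8 with the FRET-FV decapeptide, read at 430 nm after 320 nm excitation. The 20-min minus 0-min signal was scaled between DMSO/no-enzyme wells and ADEP (5.8 microM final).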
IL-1B inflam inh = blocks inflammasome-driven IL-1 beta release; activity change, % at 57.5 µM; 360,000 tested, 4.7% active; THP-1 LPS/ATP IL-1B secretion, AlphaLISA, 16 h; active compounds read low; AID 743279; in the data active = activity change below about -50%; inconclusive = mostly about -30% to -49%; also: % is scaled to controls: 0 for no effect and ±100 for the full control effect
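THP-1 cells pretreated 1 hr with compounds (up to 57.5 uM final), then stimulated with LPS (250 ng/mL final) plus ATP (1.25 mM final); secreted IL-1B measured by AlphaLISA after 16 hr, decreased signal indicating inhibition.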
D3 ag = D3 dopamine receptor (human) agonism. P35462. D3R DiscoveRx beta-arrestin cells, luminescence, 90 min. max activation, %. 410,000 tested, 0.58% active. AID 652048; in the data active = max activation above about 30%; also: 0% is about no effect
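Cells at 1500/well, incubated overnight, then treated with pinned compounds (dopamine as control) for 90 min at 37 degrees C. DiscoveRx reagent added for 30 - 60 minutes at room temperature; luminescence read.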
TDP1 cell noCPT = qHTS for Inhibitors of human tyrosyl-DNA phosphodiesterase 1 (TDP1): qHTS in cells in absence of CPT; DT40 Tdp1-/- hTDP1 cells, no CPT, ATP luminescence, 48 h; Potency, µM (series often up to 46.2 µM), for the others: at the highest dose activity change, negative = growth inhibition, hits mostly inhibitors; 420,000 tested, 15% active; AID 686978, 2013; also: potency is read from the fitted curve at half-maximal effect; % is scaled to controls: 0 for no effect and ±100 for the full control effect; nearly all actives have a fitted effect of over 55% in size
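Camptothecin absent (DMSO only). Human TDP1-complemented DT40 knockout cells, 400 cells/well, 37 °C for minimum 48 hr; ATP measured via CellTiter-Glo, 30 min dark incubation, luminescence.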
DT40 TDP1 CPT = DT40-hTDP1 cell growth loss with CPT | chicken DT40 Tdp1-/-;hTDP1 cells + 20 nM CPT, ATP luminescence, 48 h | 420,000 tested, 12% active | Potency, µM (titrated, usually from 46.2 µM), inactives show top-dose activity change, negative = growth inhibition, actives largely listed as inhibitors; also: potency is read from the fitted curve at half-maximal effect; % is scaled to controls: 0 for no effect and ±100 for the full control effect; nearly all actives have a fitted effect of over 55% in size
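Chicken DT40 Tdp1-/- cells stably complemented with human TDP1 were seeded at 400 cells/well in medium containing 20 nM camptothecin, exposed to pin-transferred compounds, and grown at 37 °C for at least 48 hr. Viability was read as ATP luminescence.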
Active calls of the source: *; ? = inconclusive; / = not tested or not shown. Sampled rows, rich in hits. Any-hit rate of the full collection: about 21%. Unless noted, calls follow the shape of the dose curve; as a rule, active = well fitted inhibition curve with a large enough effect; inconclusive = small, poorly fitted or top-dose-only effect; inactive = flat fitted curve, though single readings scatter.

SMILES	D3 antag	ClpP mod	IL-1B inflam inh	D3 ag	TDP1 cell noCPT	DT40 TDP1 CPT
CCC(=O)N(Cc1cc2cc(OC)ccc2[nH]c1=O)c1cccc(C)c1	-3	-3%	-18	-2	?	-20%
Cc1ccc(C(=O)CNc2ccccc2C)cc1	0	2%	-28	-1	-9%	1%
C=CCn1c(SCC(=O)NC2CC2)nnc1-c1cccs1	12	-3%	-9	2	19%	-19%
O=C(CSc1nc2ccccc2c(=O)n1Cc1ccco1)N1CCCCCC1	-16	2%	?	2	?	21µM*
N#Cc1nc(COc2ccc(F)cc2)oc1N1CCN(Cc2ccccc2)CC1	-6	-2%	?	-4	?	?
CC(=O)Oc1ccc(N(C(C)=O)S(=O)(=O)c2ccc(C)cc2C)c2ccccc12	-1	1%	88	-8	?	23µM*
CCN(CCCNC(=O)CSc1cc(=O)n(C)c2cc(Cl)ccc12)c1ccccc1	/	-5%	/	-10	?	?
O=c1oc2c(-c3ccc([N+](=O)[O-])cc3)cc(O)cc2s1	-56*	/	-4	-5	?	?
CCCS(=O)(=O)c1nc(S(=O)(=O)c2ccc(C)cc2)c(NC(C)c2ccccc2)s1 (stereo not drawn)	/	-4%	/	-15	10µM*	?
O=C(Nc1nncs1)c1ccc(Br)c(S(=O)(=O)N2CCCC2)c1	-22	32µM*	-10	-7	-5%	-15%
Cc1ccc(S(=O)(=O)n2nc(-c3ccco3)nc2NCc2ccccc2Cl)cc1	/	-3%	/	-4	?	?
O=C(CCc1nc2ccccc2c(=O)[nH]1)N1CCN(S(=O)(=O)c2ccccc2Br)CC1	7	1%	-20	0	?	21µM*
COc1ccccc1N1CCN(S(=O)(=O)CCNC(=O)C2CCCCC2)CC1	-1	?	1	-16	-24%	?
C1=NN(c2ccccc2)C=NN1c1ccccc1	21	-15%	9	-12	?	-25%
COc1ccc(C2CC(=O)c3cnc4c(-c5ccccc5)c(C)nn4c3C2)c(OC)c1 (stereo not drawn)	/	1%	/	0	-13%	-13%
COC(=O)c1cc(C#N)c(N(C)Cc2ccccc2)nc1C	?	?	-13	-8	-19%	-11%
CN(C)c1ccc(CN(CC2CCCO2)C(=O)COc2ccccc2Cl)cc1 (stereo not drawn)	/	-1%	/	11	18µM*	?
Cn1c(-c2ccccc2)cnc1N	-117*	-1%	?	-3	-18%	-27%
COc1ccc(N2CC(C(=O)N/N=C/c3ccc(C)cc3)CC2=O)cc1 (stereo not drawn)	-15	/	57	0	1.6µM*	1.3µM*
CC(C)c1cc(C(=O)N2CCCC(N3CCN(c4ccc(F)cc4)CC3)C2)n(C)n1 (stereo not drawn)	-21	-5%	17	-5	?	16µM*
O=C(Oc1ccccc1)N1CCC2(CC1)CCN(c1ncccn1)CC2	/	/	/	/	?	-28%
O=[N+]([O-])c1ccc(CSc2ccc(S(=O)(=O)N3CCCCC3)cn2)cc1	?	-1%	-50*	-15	?	?
CCOC(=O)CN(Cc1ccccc1)C(C(=O)NC1CCCCC1)c1ccc(C)cc1 (stereo not drawn)	/	0%	/	-16	?	?
Cc1ccc(-n2nnnc2SCn2nnc3ccccc3c2=O)cc1	10	1%	-5	0	13µM*	?
Cc1ccc(NC(=O)CNC(=O)c2ccco2)cc1Cl	-18	1%	-23	-1	-4%	-14%
SMILES	D3 antag	ClpP mod	IL-1B inflam inh	D3 ag	TDP1 cell noCPT	DT40 TDP1 CPT
C#CCN(C[C@H]1[C@H](OC(=O)NCc2ccco2)[C@H](OC(=O)NCc2ccco2)C[C@@H](C(=O)OC)[C@H]1C(=O)OC)S(=O)(=O)c1ccc(C)cc1	-20	3%	-72*	-10	?	21µM*
CCCn1c(CCNc2nc(-c3cccc(Br)c3)cs2)nc2ccccc21	35	1%	23	33*	?	-27%
NS(=O)(=O)c1ccc(CCNc2nn3c(-c4cccc(OC(F)(F)F)c4)cnc3s2)cc1	79	-1%	-84*	25	13µM*	12µM*
CCOC(=O)c1cc(C(=O)NC(C)c2ccccc2)c(=O)[nH]c1C (stereo not drawn)	-7	-16%	7	-8	-26%	-12%
CCOc1cc(NC(=S)NCC2CCCO2)c(OCC)cc1NC(=O)C1CC1 (stereo not drawn)	-14	1%	-7	1	4.6µM*	-3%
CCCCCCCCCC[n+]1ccc(/C=C/c2c[nH]c3ccccc23)cc1	/	2%	/	/	0.11µM*	0.32µM*
CN1CCN(c2ncc3nc(-c4cc(F)cc(F)c4)c(=O)n(-c4ccccc4)c3n2)CC1	/	/	/	/	-18%	-12%
Cc1cc(C(=O)c2ccccc2)cc(C)c1O	-11	-1%	5	-1	-2%	-3%
COc1ccc(C#Cc2cccc(-c3nc(C(=O)NCCCN4CCOCC4)cc4c3[C@H](CCO)N(S(=O)C(C)(C)C)C4)c2)cc1OC (stereo partly drawn)	13	-8%	-27	0	23µM*	?
COc1cc2c(NC3CCN(C)CC3)nc(N3CCCCC3)nc2cc1OCCOCCN1CCCC1	/	4%	/	/	?	13µM*
CC(C)n1ncc2c(C(=O)Nc3cccc(S(=O)(=O)N(C)C)c3)cc(C3CC3)nc21	38	-12%	/	5	9.2µM*	18µM*
O=C(Nc1ccc2oc(-c3ccccc3F)nc2c1)c1ncn[nH]1	0	5%	-7	1	?	-12%
O=C(Nc1ccc(S(=O)(=O)Nc2ncccn2)cc1)c1ccc(N2CCCC2=O)cc1	22	-7%	4	2	7%	-4%
C=CCn1c(SC(C)C(=O)c2c(N)n(C)c(=O)n(C)c2=O)nnc1-c1ccoc1C (stereo not drawn)	9	0%	0	11	-24%	0%
Cc1ccc(NC(=O)C2(C)CCN2C(=O)C2CCCCC2)cc1C (stereo not drawn)	-15	1%	11	-11	18µM*	?
COc1ccc(-c2nc(C#N)c(N3CCN(c4cccc(Cl)c4)CC3)o2)cc1OC	26	28µM*	0	-3	0%	2%
Cc1nc(Cl)cc(N/N=C/c2ccc(O)cc2)n1	-2	-3%	5	-7	?	3%
Cc1ccc2oc(-c3cccc(NC(=O)c4ccccn4)c3)nc2c1	75	18%	56	5	?	?
CCCCc1ncc(CN2CCC(n3nccc3NC(=O)C(OC)c3ccccc3)CC2)[nH]1 (stereo not drawn)	27	-1%	4	2	21%	-2%
Cc1cc2c(cc1C)N[C@]1(C[C@H]3CCCC(=O)N4CC[C@@H](C1)[C@@H]34)C(=NC(C)(C)CC(C)(C)C)N2	5	0%	41	-25	11µM*	18µM*
CN(C)c1ccc(/C=N\Nc2ccccn2)cc1	12	-1%	-11	6	23µM*	21µM*

Screens (PubChem BioAssay)
